# This is part of a sample that, as a whole, favours compounds with a hit. Of some 79,000 tested, about 15% had one in any assay. A number with no mark means an inactive call. Calls of active or inactive are those of the source. No stated cut-off is given here; in the data, active means growth inhibition above about 70%; inactive means the rest.
# Legend:
# [1] = NCI Yeast Anticancer Drug Screen. Data for the rad52 strain (AID 147);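 further: 0% = growth of vehicle-treated control cultures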; details: S. cerevisiae rad52 mutant growth inhibition, stronger effect = higher value
# Outline: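 Read-out: growth inhibition versus vehicle-treated controls. Cells were a DNA repair-deficient yeast strain treated with compounds.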
# [2] = NCI Yeast Anticancer Drug Screen. Data for the wt1 strain (AID 149);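 further: 0% = growth of vehicle-treated wt1 cultures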; details: S. cerevisiae wt1 strain (SPY 50644) growth inhibition, stronger effect = higher value
# Outline: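 Compounds are added to wt1 yeast cultures. Growth is then measured. Inhibition is expressed relative to vehicle-treated controls.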
# [3] = NCI Yeast Anticancer Drug Screen. Data for the rad50EPP+ strain (AID 151);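 further: 0% = growth of vehicle-treated control cultures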; details: S. cerevisiae rad50 mutant strain, stronger effect = higher value
# Outline: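 Growth inhibition read against vehicle controls in rad50EPP+ yeast, a strain altered in DNA damage repair, after compound exposure.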
# [4] = NCI Yeast Anticancer Drug Screen. Data for the mgt1 strain (AID 153); details: S. cerevisiae mgt1 mutant growth inhibition, stronger effect = higher value
# Outline: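 mgt1 yeast grown with test compound; read-out is growth inhibition versus vehicle-treated cultures.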
# [5] = NCI Yeast Anticancer Drug Screen. Data for the rad50 strain (AID 155);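 further: 0% = growth of vehicle-only cultures of the same strain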; details: S. cerevisiae rad50 strain growth inhibition, stronger effect = higher value
# Outline: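 Inhibition values express reduced yeast growth in compound-treated cultures relative to vehicle-treated controls.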
# [6] = NCI Yeast Anticancer Drug Screen. Data for the mec2-1 strain (AID 157); details: S. cerevisiae mec2-1 strain, stronger effect = higher value
# Outline: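 Yeast mec2-1 mutant treated with compound. Readout: growth inhibition vs vehicle controls.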
# [7] = NCI Yeast Anticancer Drug Screen. Data for the rad14 strain (AID 159);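 further: 0% = growth of vehicle-treated control cultures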; details: S. cerevisiae rad14 strain growth inhibition, stronger effect = higher value
# Outline: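 A mutant yeast strain defective in DNA damage repair is treated with compound; inhibition of its growth is scored against untreated, vehicle-exposed cultures.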
# [8] = NCI Yeast Anticancer Drug Screen. Data for the sgs1 mgt1 strain (AID 161);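 further: 0% = growth of cultures given vehicle only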; details: S. cerevisiae sgs1 mgt1 strain, stronger effect = higher value
# Outline: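 Test agents were incubated with a DNA-repair-mutant yeast strain. Growth was then read and compared against vehicle-treated controls.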
# [9] = NCI Yeast Anticancer Drug Screen. Data for the CLN2oe strain (AID 163);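 further: 0% = growth of vehicle-only control cultures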; details: S. cerevisiae CLN2oe strain, stronger effect = higher value
# Outline: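 Read-out: yeast growth inhibition, expressed relative to vehicle-only controls. The strain bears an engineered cell-cycle alteration.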
# [10] = NCI Yeast Anticancer Drug Screen. Data for the cln2 rad14 strain (AID 165);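 further: 0% = growth equal to vehicle treated cultures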; details: S. cerevisiae cln2 rad14 strain, stronger effect = higher value
# Outline: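 cln2 rad14 yeast strain; compound exposure; growth inhibition read vs vehicle controls.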
# [11] = NCI Yeast Anticancer Drug Screen. Data for the bub3 strain (AID 167); details: S. cerevisiae bub3 mutant strain, stronger effect = higher value
# Outline: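 Steps: expose the mutant yeast strain to compound; grow alongside vehicle-treated cultures; measure growth; express inhibition against the vehicle cultures.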
# [12] = NCI Yeast Anticancer Drug Screen. Data for the wt2 strain (AID 169);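 further: 0% = growth of vehicle-treated yeast cultures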; details: S. cerevisiae wt2 strain growth inhibition, stronger effect = higher value
# Outline: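 Read-out: growth inhibition versus vehicle-treated control cultures after compound exposure of the yeast strain.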
# [13] = NCI Yeast Anticancer Drug Screen. Data for the mlh1 strain (AID 171);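 further: 0% = growth of vehicle-treated control cultures of the same strain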; details: S. cerevisiae mlh1 strain growth inhibition, stronger effect = higher value
# Outline: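 Read-out: growth inhibition versus vehicle controls. Strain: engineered yeast with a defined DNA repair or cell cycle defect, compound-treated.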
# [14] = NCI Yeast Anticancer Drug Screen. Data for the sgs1 strain (AID 173);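 further: 0% = growth of vehicle-only control cultures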; details: S. cerevisiae sgs1 mutant, stronger effect = higher value
# Outline: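 Read-out: yeast growth inhibition relative to vehicle controls, following compound exposure of a strain with a defined DNA repair/cell cycle alteration.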
# [15] = NCI Yeast Anticancer Drug Screen. Data for the mlh1 rad18 strain (AID 175); details: S. cerevisiae mlh1 rad18 strain growth inhibition, stronger effect = higher value
# Outline: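 Yeast w/ defined DNA-repair lesions; compound exposure; growth vs vehicle controls → % inhibition.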
# [16] = NCI Yeast Anticancer Drug Screen. Data for the rad18 strain (AID 177); details: S. cerevisiae rad18 mutant growth inhibition, stronger effect = higher value
# Outline: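 Readout: growth inhibition vs vehicle controls. Cells: genetically altered yeast strain, DNA repair defect.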
# [17] = at 5.0 µM (retest, dose inferred, filed as 0.5)
# [18] = at 50.0 µM (retest, dose inferred, filed as 5.0)
smiles,measurement,setting,value
CC1=CC(=C(c2ccc(N)c(C)c2)c2ccc(N)c(C)c2)C=CC1=N,growth inhibition,[1]; at 1.2 µM,24%
same,growth inhibition,[1]; at 3.7 µM,41%
same,growth inhibition,[1]; at 11.0 µM,47%
same,growth inhibition,[1]; at 33.0 µM,64%
same,growth inhibition,[1]; at 100.0 µM,97% (active)
same,growth inhibition,[2]; at 1.2 µM,8%
same,growth inhibition,[2]; at 3.7 µM,9%
same,growth inhibition,[2]; at 11.0 µM,7%
same,growth inhibition,[2]; at 33.0 µM,6%
same,growth inhibition,[2]; at 100.0 µM,90% (active)
same,growth inhibition,[3]; at 1.2 µM,8%
same,growth inhibition,[3]; at 3.7 µM,17%
same,growth inhibition,[3]; at 11.0 µM,23%
same,growth inhibition,[3]; at 33.0 µM,30%
same,growth inhibition,[3]; at 100.0 µM,83% (active)
same,growth inhibition,[4]; at 1.2 µM,-2%
same,growth inhibition,[4]; at 3.7 µM,7%
same,growth inhibition,[4]; at 11.0 µM,12%
same,growth inhibition,[4]; at 33.0 µM,39%
same,growth inhibition,[4]; at 100.0 µM,97% (active)
same,growth inhibition,[5]; at 1.2 µM,21%
same,growth inhibition,[5]; at 3.7 µM,10%
same,growth inhibition,[5]; [17],20%
same,growth inhibition,[5]; at 11.0 µM,18%
same,growth inhibition,[5]; at 33.0 µM,22%
same,growth inhibition,[5]; [18],87% (active)
same,growth inhibition,[5]; at 50.0 µM,85.2% (active)
same,growth inhibition,[5]; at 100.0 µM,96% (active)
same,growth inhibition,[6]; at 1.2 µM,1%
same,growth inhibition,[6]; at 3.7 µM,5%
same,growth inhibition,[6]; [17],18%
same,growth inhibition,[6]; at 11.0 µM,3%
same,growth inhibition,[6]; at 33.0 µM,37%
same,growth inhibition,[6]; [18],97% (active)
same,growth inhibition,[6]; at 50.0 µM,89.6% (active)
same,growth inhibition,[6]; at 100.0 µM,96% (active)
same,growth inhibition,[7]; at 1.2 µM,0%
same,growth inhibition,[7]; at 3.7 µM,2%
same,growth inhibition,[7]; at 11.0 µM,-2%
same,growth inhibition,[7]; at 33.0 µM,19%
same,growth inhibition,[7]; at 100.0 µM,97% (active)
same,growth inhibition,[8]; [17],30%
same,growth inhibition,[8]; [18],79% (active)
same,growth inhibition,[8]; at 50.0 µM,83.7% (active)
same,growth inhibition,[9]; at 1.2 µM,19%
same,growth inhibition,[9]; at 3.7 µM,36%
same,growth inhibition,[9]; at 11.0 µM,41%
same,growth inhibition,[9]; at 33.0 µM,50%
same,growth inhibition,[9]; at 100.0 µM,97% (active)
same,growth inhibition,[10]; [17],9%
same,growth inhibition,[10]; [18],75% (active)
same,growth inhibition,[10]; at 50.0 µM,74.5% (active)
same,growth inhibition,[11]; at 1.2 µM,12%
same,growth inhibition,[11]; at 3.7 µM,26%
same,growth inhibition,[11]; [17],18%
same,growth inhibition,[11]; at 11.0 µM,29%
same,growth inhibition,[11]; at 33.0 µM,54%
same,growth inhibition,[11]; [18],97% (active)
same,growth inhibition,[11]; at 50.0 µM,89.8% (active)
same,growth inhibition,[11]; at 100.0 µM,96% (active)
same,growth inhibition,[12]; at 1.2 µM,-33%
same,growth inhibition,[12]; at 3.7 µM,-20%
same,growth inhibition,[12]; at 11.0 µM,-31%
same,growth inhibition,[12]; at 33.0 µM,75% (active)
same,growth inhibition,[12]; at 100.0 µM,97% (active)
same,growth inhibition,[13]; at 1.2 µM,7%
same,growth inhibition,[13]; at 3.7 µM,10%
same,growth inhibition,[13]; at 11.0 µM,14%
same,growth inhibition,[13]; at 33.0 µM,55%
same,growth inhibition,[13]; at 100.0 µM,96% (active)
same,growth inhibition,[14]; at 1.2 µM,5%
same,growth inhibition,[14]; at 3.7 µM,19%
same,growth inhibition,[14]; at 11.0 µM,18%
same,growth inhibition,[14]; at 33.0 µM,51%
same,growth inhibition,[14]; at 100.0 µM,95% (active)
same,growth inhibition,[15]; [17],51%
same,growth inhibition,[15]; [18],94% (active)
same,growth inhibition,[15]; at 50.0 µM,84.8% (active)
same,growth inhibition,[16]; at 1.2 µM,2%
same,growth inhibition,[16]; at 3.7 µM,20%
same,growth inhibition,[16]; at 11.0 µM,20%
same,growth inhibition,[16]; at 33.0 µM,35%
same,growth inhibition,[16]; at 100.0 µM,96% (active)

# Reference: PubChem BioAssay (NCI)
